Among the data in PubChem BioAssay (Tox21) are Potency values, retold here.

The nature of assay [1]: qHTS assay to identify small molecule antagonists of the glucocorticoid receptor (GR) signaling pathway - cell viability counter screen (AID 720693). Also: nearly all actives have a fitted effect of over 55% in size.
Assay [2] in a line: qHTS assay for identifying genotoxic compounds that show differential cytotoxicity against isogenic chicken DT40 cell lines with known DNA damage response pathways - wild type cell line (AID 743012). Also: nearly all actives have a fitted effect of over 60% in size. Also: potency is read from the fitted curve at half-maximal effect. Put shortly:
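Viability of DNA repair-proficient chicken DT40 cells was assessed by CellTiter-Glo luminescence following 40 h compound exposure at 37 C/5% CO2.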

Assay [3] can be described thus: qHTS assay for identifying genotoxic compounds that show differential cytotoxicity against isogenic chicken DT40 cell lines with known DNA damage response pathways - Rev3 mutant cell line (AID 743014). Also: nearly all actives have a fitted effect of over 55% in size. Also: potency is read from the fitted curve at half-maximal effect.
The nature of assay [4]: qHTS assay for identifying genotoxic compounds that show differential cytotoxicity against isogenic chicken DT40 cell lines with known DNA damage response pathways - Rad54/Ku70 mutant cell line (AID 743015). Also: nearly all actives have a fitted effect of over 60% in size. Also: potency is read from the fitted curve at half-maximal effect.
Assay [5] in a line: qHTS assay to identify small molecule antagonists of the androgen receptor (AR) signaling pathway - cell viability counter screen (AID 743033; also: nearly all actives have a fitted effect of over 45% in size).
Assay [6] can be described thus: qHTS assay to identify small molecule antagonists of the androgen receptor (AR) signaling pathway using the MDA cell line - cell viability counter screen (AID 743041; also: nearly all actives have a fitted effect of over 45% in size). Put shortly:
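Using the breast carcinoma line MDA-kb2 AR-luc, test chemicals were co-incubated with R1881 for 16 h; CellTiter-Fluor reagent, added at 15.5 h, provided a fluorescence measure of live cells.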

A short description of assay [7]: qHTS assay to identify small molecule antagonists of the thyroid receptor (TR) signaling pathway - cell viability counter screen (AID 743064). Also: nearly all actives have a fitted effect of over 50% in size. Also: potency is read from the fitted curve at half-maximal effect. Put shortly:
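Viability of T3-stimulated (1 nM final) GH3.TRE-Luc cells is measured by CellTiter-Fluor fluorescence after 23.5 h compound exposure at 37 °C plus 30 min reagent incubation.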

Where “and” joins values, the source holds several entries; their conditions need not be identical. Equal values may be shown once. Records with an inconclusive call do not appear. A structure can be active in one record and inactive in another. Calls of active or inactive are those of the source. Calls follow the shape of the dose curve; as a rule, active = well fitted curve in the direction sought with a large enough effect in the repeat runs; inconclusive = weak or mixed curves; inactive = no such curve, though single readings can be large; an effect the other way counts as inactive or inconclusive.

For the compound `O=C1C=CC(=O)C=C1`, the Potency result in assay [1], in assay [5], in assay [6] and in assay [7] was “inactive” throughout. In addition, the Potency entry was “inactive and 9.69 µM (active)” in assay [2]; “inactive and 9.69 µM (active)” in assay [3]; “inactive and 10.9 µM (active)” in assay [4].

In the case of `CC(C)=CC1C(C(=O)OCc2coc(Cc3ccccc3)c2)C1(C)C` (stereo not drawn), the Potency result in assay [1], in assay [5], in assay [6] and in assay [7] was “inactive” in each case. Also, the Potency entry is “inactive and 38.5 µM (active)” in assay [2]; “inactive and 54.4 µM (active)” in assay [3]; “inactive and 43.2 µM (active)” in assay [4].

In the case of `Nn1cnnc1`, the Potency result in assay [1], in assay [2], in assay [3], in assay [4], in assay [5] and in assay [6] was “inactive” each time. Also, the Potency entry in assay [7] was “inactive”.

As to `CC(C)N(C(=O)SCC(Cl)=C(Cl)Cl)C(C)C`, the Potency result in assay [1], in assay [5] and in assay [6] was “inactive” throughout. For the same compound, the Potency in assay [2] is 61.1 µM (active); in assay [3], “inactive and 54.5 µM (active)”; in assay [4], “inactive and 30.6 µM (active)”; in assay [7], 47.9 µM (active).

With `CNC(=O)N(C)c1nnc(C(C)(C)C)s1`, the Potency entry in assay [1], in assay [2], in assay [3], in assay [4], in assay [5] and in assay [6] was “inactive” throughout. In addition, the Potency entry in assay [7] is “inactive”.

On to `C1=Cc2cccc3cccc1c23`, for which the Potency entry in assay [1], in assay [2], in assay [4], in assay [5], in assay [6] and in assay [7] was “inactive” throughout. The Potency in assay [3] is 60.1 µM (active).

As for `CCC(C)(C)c1ccc(O)cc1`, the Potency result in assay [1], in assay [5], in assay [6] and in assay [7] was “inactive” each time. Besides, the Potency result in assay [2] is “inactive and 54.5 µM (active)”; in assay [3] it was “inactive and 61.8 µM (active) and 30.6 µM (active)”; in assay [4], “inactive and 54.5 µM (active)”.

Turning to `O=C(O)C(F)(F)C(F)(F)C(F)(F)C(F)(F)C(F)(F)C(F)(F)C(F)(F)F`, the Potency entry in assay [1], in assay [2], in assay [3], in assay [4], in assay [5] and in assay [6] was “inactive” each time. The Potency result in assay [7] is “inactive”.

Take `CCCCCCOC(=O)c1ccccc1C(=O)OCCCCCC`: the Potency entry in assay [1], in assay [3], in assay [4], in assay [5], in assay [6] and in assay [7] was “inactive” each time. Besides, in assay [2], the Potency result was “inactive and 30.6 µM (active)”.

As for `CCCCCCCCC(=O)NCc1ccc(O)c(OC)c1`, the Potency entry in assay [1], in assay [2], in assay [4], in assay [5], in assay [6] and in assay [7] was “inactive” throughout. Further, the Potency result in assay [3] is “inactive and 68.6 µM (active)”.

Regarding `Cc1cc(C)cc(C)c1`, the Potency entry in assay [1], in assay [2], in assay [3], in assay [4], in assay [5] and in assay [6] was “inactive” each time. In assay [7], the Potency entry is “inactive”.

As for `CCN(CC)C(=O)SCc1ccc(Cl)cc1`, the Potency result in assay [1], in assay [5], in assay [6] and in assay [7] was “inactive” each time. Further, the results for the Potency in assay [2], in assay [3] and in assay [4] were 43.3 µM (active), 21.7 µM (active) and 24.3 µM (active), respectively.

Turning to `COc1ccc(C=O)cc1`, the Potency result in assay [1], in assay [2], in assay [3], in assay [4], in assay [5] and in assay [6] was “inactive” throughout. In addition, the Potency result in assay [7] was “inactive”.

`C#C[C@]1(O)CC[C@H]2[C@@H]3CCC4=CC(=O)CC[C@]4(C)[C@H]3CC[C@@]21C`: the Potency entry in assay [1], in assay [2], in assay [3], in assay [4], in assay [5] and in assay [6] was “inactive” each time. Further, in assay [7], the Potency result is “inactive”.

Regarding `O=Cc1ccco1`, the Potency result in assay [1], in assay [2], in assay [3], in assay [4], in assay [5] and in assay [6] was “inactive” throughout. In addition, the Potency result in assay [7] is “inactive”.

Turning to `CC(O)CCO` (stereo not drawn), the Potency result in assay [1], in assay [2], in assay [4], in assay [5], in assay [6] and in assay [7] was “inactive” in each case. Further, in assay [3], the Potency entry was “inactive and 68.6 µM (active)”.

`Nc1ccc(Cl)c(Cl)c1`: the Potency entry in assay [1], in assay [2], in assay [3], in assay [4], in assay [5] and in assay [6] was “inactive” throughout. Further, in assay [7], the Potency entry was “inactive”.

In the case of `c1ccc(NNc2ccccc2)cc1`, the Potency result in assay [1], in assay [5], in assay [6] and in assay [7] was “inactive” each time. The Potency result in assay [2] was “inactive and 30.6 µM (active)”; in assay [3], 24.3 µM (active); in assay [4] it was “inactive and 27.3 µM (active)”.

In the case of `Cc1ccccc1[N+](=O)[O-]`, the Potency result in assay [1], in assay [2], in assay [3], in assay [4], in assay [5] and in assay [6] was “inactive” throughout. In assay [7], the Potency result is “inactive”.

As for `CC(C)NC(C)C`, the Potency result in assay [1], in assay [2], in assay [3], in assay [4], in assay [5] and in assay [6] was “inactive” in each case. Further, in assay [7], the Potency entry was “inactive”.

Regarding `Cc1cccc(N)c1N`, the Potency result in assay [1], in assay [5], in assay [6] and in assay [7] was “inactive” throughout. The Potency entry is “inactive and 19.3 µM (active)” in assay [2]; 19.3 µM (active) in assay [3]; 21.7 µM (active) in assay [4].

`CCCCN(CC)c1c([N+](=O)[O-])cc(C(F)(F)F)cc1[N+](=O)[O-]`: the Potency entry in assay [1], in assay [2], in assay [3], in assay [4], in assay [5] and in assay [6] was “inactive” throughout. For the same compound, the Potency in assay [7] was 54.5 µM (active).

As to `Oc1cc(Cl)c(Cl)cc1Cl`, the Potency result in assay [1], in assay [2], in assay [5], in assay [6] and in assay [7] was “inactive” throughout. The Potency entry is “inactive and 68.6 µM (active)” in assay [3]; “inactive and 61.1 µM (active)” in assay [4].

Take `Oc1cc(Cl)ccc1Cl`: the Potency result in assay [1], in assay [2], in assay [3], in assay [4], in assay [5] and in assay [6] was “inactive” in each case. Besides, the Potency entry in assay [7] was “inactive”.
